Source: PubChem BioAssay (NCATS)
Records with an inconclusive call do not appear. Active and inactive are the calls of the source. Unless noted, calls follow the shape of the dose curve; as a rule, active = well fitted curve in the direction sought with a large enough effect; inconclusive = small, poorly fitted or top-dose-only effect, or another doubt; inactive = no such curve, though single readings can be large; an effect the other way counts as inactive or inconclusive.

Target: Luciferin 4-monooxygenase (Photinus pyralis) (UniProt P08659)
Sequence (P08659 whole entry, looked up): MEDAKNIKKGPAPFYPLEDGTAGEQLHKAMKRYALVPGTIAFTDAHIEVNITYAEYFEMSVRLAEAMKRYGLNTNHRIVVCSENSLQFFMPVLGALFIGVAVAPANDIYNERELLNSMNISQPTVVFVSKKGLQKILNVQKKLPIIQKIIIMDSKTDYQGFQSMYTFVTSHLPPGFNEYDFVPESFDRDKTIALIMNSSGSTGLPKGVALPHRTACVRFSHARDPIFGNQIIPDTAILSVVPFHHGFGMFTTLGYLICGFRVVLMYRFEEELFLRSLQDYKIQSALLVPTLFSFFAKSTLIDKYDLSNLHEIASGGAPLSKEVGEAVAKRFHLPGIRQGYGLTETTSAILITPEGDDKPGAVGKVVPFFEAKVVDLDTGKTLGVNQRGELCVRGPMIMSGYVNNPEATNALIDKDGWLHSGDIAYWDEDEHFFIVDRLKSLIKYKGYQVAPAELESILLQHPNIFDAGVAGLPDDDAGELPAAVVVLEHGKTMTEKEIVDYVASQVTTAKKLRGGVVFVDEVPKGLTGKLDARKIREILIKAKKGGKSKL
Assay: Biochemical firefly luciferase enzyme assay for NPC (AID 624030);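 also: purified P. pyralis luciferase at 10 nM with luciferin and ATP substrate; 0% = DMSO and -100% = full luciferase inhibition by PTC124 control; nearly all actives have a fitted effect of over 70% in size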
Conditions: purified P. pyralis luciferase, luminescence, 5 min; series mostly up to 58.6 µM; activity change, negative = inhibition: at the top concentration
Summary of the method: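 Direct inhibition of firefly luciferase enzyme (10 nM final, 50 mM Tris Acetate) assessed by luminescence within 5 minutes. Percent activity scaled between DMSO and PTC124 positive control, with concentration-effect curves classified by fit quality and response.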

SMILES	activity change, negative = inhibition
O=CCCCC=O	0.049% (inactive)
CC(C)(C)NC(=O)[C@@H]1C[C@@H]2CCCC[C@@H]2CN1C[C@@H](O)[C@H](Cc1ccccc1)NC(=O)[C@H](CC(N)=O)NC(=O)c1ccc2ccccc2n1	-3.07% (inactive)
CCOc1ccc2c(c1)C(C)=CC(C)(C)N2	-22.2% (inactive)
O=C(O)CCC(=O)C(=O)O	-1.19% (inactive)
O=S(=O)(O)O	-0.566% (inactive)
CC(O)CO (stereo unspecified)	0.934% (inactive)
CCCCC/C=C\C/C=C\CCCCCCCC(=O)O	-11.4% (inactive)
CCOC(C)=O	0.47% (inactive)
CCCCCCCC/C=C\CCCCCCCC(=O)O	-15.1% (inactive)
CC1=CCC(C(C)(C)O)CC1 (stereo unspecified)	1.67% (inactive)
O=C(O)CN(CCN(CC(=O)O)CC(=O)O)CC(=O)O	2.42% (inactive)
C[C@H]1C[C@H]2[C@@H]3CCC4=CC(=O)C=C[C@]4(C)[C@@]3(F)[C@@H](O)C[C@]2(C)[C@@]1(O)C(=O)CO	-0.19% (inactive)
Cc1ccccc1	2.64% (inactive)
CC(C)=O	0.56% (inactive)
CC1=C(/C=C/C(C)=C/C=C/C(C)=C/CO)C(C)(C)CCC1	0.835% (inactive)
CCCCCCCC(=O)O	-3.96% (inactive)

Test system: not listed separately
Assay: S16 Schwann cell viability assay (CellTiter-Glo assay) (AID 624031);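 also: native untransfected S16 rat Schwann cells; cellular ATP luminescence as a viability measure; plate controls were DMSO-treated cells for no effect and cell-free wells for full effect; nearly all actives have a fitted effect of over 70% in size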
Conditions: S16 rat Schwann cells viability, 24 h; series mostly up to 57.5 µM; activity change, negative = cytotoxicity: at the top concentration
Summary of the method: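 Following overnight culture in 10% FBS DMEM, parental S16 rat Schwann cells are dosed for 24 h at 37 °C. Viability is read as CellTiter-Glo luminescence and expressed as % activity relative to DMSO (0%) and no-cell wells.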

SMILES	activity change, negative = cytotoxicity
O=CCCCC=O	4.14% (inactive)
CC(C)(C)NC(=O)[C@@H]1C[C@@H]2CCCC[C@@H]2CN1C[C@@H](O)[C@H](Cc1ccccc1)NC(=O)[C@H](CC(N)=O)NC(=O)c1ccc2ccccc2n1	1.39% (inactive)
CCOc1ccc2c(c1)C(C)=CC(C)(C)N2	-0.39% (inactive)
O=C(O)CCC(=O)C(=O)O	14.4% (inactive)
O=S(=O)(O)O	9.9% (inactive)
CC(O)CO (stereo unspecified)	8.6% (inactive)
CCOC(C)=O	0.693% (inactive)
CCCCCCCC/C=C\CCCCCCCC(=O)O	13.6% (inactive)
CC1=CCC(C(C)(C)O)CC1 (stereo unspecified)	-19.3% (inactive)
O=C(O)CN(CCN(CC(=O)O)CC(=O)O)CC(=O)O	19.7% (inactive)
C[C@H]1C[C@H]2[C@@H]3CCC4=CC(=O)C=C[C@]4(C)[C@@]3(F)[C@@H](O)C[C@]2(C)[C@@]1(O)C(=O)CO	13.5% (inactive)
Cc1ccccc1	11% (inactive)
CCCCC(CC)COC(=O)CC(C(=O)OCC(CC)CCCC)S(=O)(=O)O (stereo unspecified)	0% (inactive)
CC(C)=O	-1.11% (inactive)
CC1(C)C(C=C(Cl)Cl)C1C(=O)OCc1cccc(Oc2ccccc2)c1 (stereo unspecified)	11% (inactive)
CC1=C(/C=C/C(C)=C/C=C/C(C)=C/CO)C(C)(C)CCC1	-5.86% (inactive)
CCCCCCCC(=O)O	0.391% (inactive)
IC(I)I	2.79% (inactive)

Test system: not listed separately
Assay: S16 Schwann cell PMP22 intronic element firefly luciferase assay (AID 624032);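 also: plate controls were DMSO for no effect and PTC124 positive control mean for full effect; nearly all actives have a fitted effect of over 30% in size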
Conditions: S16 rat Schwann cells, PMP22 element FLuc, 24 h; series mostly up to 57.5 µM; activity change, negative = inhibition: at the top concentration
Summary of the method: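 Luciferase reporter of PMP22 intronic-element expression in stably transfected S16 rat Schwann cells, read by ONE-Glo luminescence after 24 h compound exposure at 37 C. Activity scaled between DMSO (0%) and positive-control PTC124; concentration-effect curves quality-classified.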

SMILES	activity change, negative = inhibition
O=CCCCC=O	-16.2% (inactive)
CCOc1ccc2c(c1)C(C)=CC(C)(C)N2	-7.44% (inactive)
O=C(O)CN(CCN(CC(=O)O)CC(=O)O)CC(=O)O	-7.12% (inactive)
C[C@H]1C[C@H]2[C@@H]3CCC4=CC(=O)C=C[C@]4(C)[C@@]3(F)[C@@H](O)C[C@]2(C)[C@@]1(O)C(=O)CO	-0.0785% (inactive)

Test system: not listed separately
Assay: S16 Schwann cell PMP22 intronic element beta-lactamase assay (AID 624044; calls by dose curve;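 also: 0% = DMSO and -100% = potassium clavulanate positive control; nearly all actives have a fitted effect of over 15% in size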)
Conditions: S16 rat Schwann cells, PMP22 element beta-lactamase FRET, 24 h; series mostly up to 38.3 µM; ratio activity, negative = inhibition: at the top concentration
Summary of the method: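 Rat S16 Schwann cells with beta-Lac driven by a PMP22 intronic element, compound-treated 24 h at 37 °C. LiveBLAzer FRET B/G read: 460 nm normalized to potassium clavulanate vs DMSO; 535 nm FRET as viability; concentration-effect curves classified.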

SMILES	ratio activity, negative = inhibition
O=CCCCC=O	1.89% (inactive)
CCOc1ccc2c(c1)C(C)=CC(C)(C)N2	-0.479% (inactive)
O=S(=O)(O)O	-1.65% (inactive)
CC(O)CO (stereo unspecified)	1.44% (inactive)
CCCCC/C=C\C/C=C\CCCCCCCC(=O)O	-10.2% (inactive)
CCOC(C)=O	0.295% (inactive)
CCCCCCCC/C=C\CCCCCCCC(=O)O	-0.944% (inactive)
CC1=CCC(C(C)(C)O)CC1 (stereo unspecified)	2.74% (inactive)
O=C(O)CN(CCN(CC(=O)O)CC(=O)O)CC(=O)O	0.708% (inactive)
C[C@H]1C[C@H]2[C@@H]3CCC4=CC(=O)C=C[C@]4(C)[C@@]3(F)[C@@H](O)C[C@]2(C)[C@@]1(O)C(=O)CO	0.681% (inactive)
CCCCC(CC)COC(=O)CC(C(=O)OCC(CC)CCCC)S(=O)(=O)O (stereo unspecified)	-1.6% (inactive)
CC1(C)C(C=C(Cl)Cl)C1C(=O)OCc1cccc(Oc2ccccc2)c1 (stereo unspecified)	-7.76% (inactive)
IC(I)I	3.66% (inactive)
